Test results reported in PubChem BioAssay (NCI).
This is part of a sample that, as a whole, favours compounds with a hit. Of some 83,000 tested, about 20% had one in any assay.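 Activity criterion: percent growth below 10, measured after cells in 96-well plates were exposed to a single compound concentration for 48 hours.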 The source made the active and inactive calls.

system: MDA-MB-231 breast; assay: NCI-60 one-dose screen, 48 h (100 = growth as untreated, 0 = no growth, -100 = all killed); settings: 10 µM unless noted

Question: For `CCOC(=O)[C@H](CSSc1ncnc2cc[nH]c12)NC(=O)[C@@H](C)c1ccc2cc(OC)ccc2c1`, which growth is on record?
Answer: 28.2% (inactive)

Question: With `CC(C)C[C@H](NC(=O)Cn1ccc(NCc2ccccc2)cc1=O)B(O)O` as the molecule, how does the growth read?
Answer: 28% (inactive)

Question: How did the growth turn out when `COc1ccc(C(=O)c2cc(OC)c(OC)c(OC)c2)cc1/C=C/C(=O)c1ccc(O)cc1` was run?
Answer: 35% (inactive)

Question: Which growth does the source give for `Cc1cccc(NC(=O)c2sc3nc4c(cc3c2N)CCC4)c1C` here?
Answer: 30.6% (inactive)

Question: How did the growth turn out when `COc1cc(-c2cc(/C=C3\CCCCC3=O)[nH]n2)cc(OC)c1OC` was run?
Answer: 94.6% (inactive)

Question: With `COc1cccc(C2CC(=O)Nc3c2c(C)nn3-c2nc3ccccc3[nH]2)c1OC` (stereo not drawn) as the molecule, how does the growth read?
Answer: 82.1% (inactive)

Question: With `CCNC(=O)C1CCCN1C(=O)C(CCCN=C(N)N)NC(=O)C(CC(C)C)NC(=O)C(CC(C)C)NC(=O)C(Cc1ccc(O)cc1)NC(=O)C(CO)NC(=O)C(Cc1c[nH]c2ccccc12)NC(=O)C(Cc1cnc[nH]1)NC(=O)C1CCC(=O)N1` (stereo not drawn) as the molecule, how does the growth read?
Answer: 112% (inactive)

Question: For `COc1ccc(-c2nc3sccn3c2-c2ccnc(NCCCNS(=O)(=O)c3ccc(F)cc3)n2)cc1`, which growth is on record?
Answer: 43.2% (inactive)

Question: Which growth does the source give for `CCCCCC(=O)OCc1ccccc1` here?
Answer: 109% (inactive)

Question: For `CN(C)c1nc(N)c(N=O)c(N)n1`, which growth is on record?
Answer: 108% (inactive)

Question: With `COc1ccc(Cn2cc(COc3cc(/C=C/C(=O)c4cc(OC)c(OC)c(OC)c4)ccc3OC)nn2)cc1` as the molecule, how does the growth read?
Answer: 84.9% (inactive)

Question: With `CCOC(=O)C(Cc1ccccc1)n1c(O)c(C=Nc2ccc(C(=O)OCCN(CC)CC)cc2)sc1=O` (stereo not drawn) as the molecule, how does the growth read?
Answer: 89.3% (inactive)

Question: For `COc1cc(Cn2c(SCC(=O)Nc3ccc(Cl)cc3)nc3ccccc3c2=O)cc(OC)c1OC`, which growth is on record?
Answer: 49.3% (inactive)
